Source: PubChem BioAssay AID1159580 (chemical genetic matrix, 2015)
Several values for one entry are separate records, joined by “and”; a condition that tells them apart may be missing. Equal values may be shown once. Out of some 5,500 compounds screened, about 2,000 (36%) were called active. Another 18% or so got no clear call; they are omitted. Cut-off read from the data, not from the text of the source: active = normalized growth mostly below about 0.91 (no sharp cut-off); inconclusive = no clear call, values can overlap the other calls; inactive = mostly above about 0.92. Some of the results follow.

Assay: chemical genetic growth profiling, strain panel (AID 1159580);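 note: tested at 20 µM; growth read once vehicle control cultures reached saturation at 30 °C; 1 = growth at the plate median or of vehicle wells; lower values mean less growth of the strain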
Details: S. cerevisiae deletion strains, growth OD

Measured: normalized growth

C[C@]12C=CC(=O)C=C1CCC1C2C(=O)C[C@@]2(C)C1CC[C@]2(O)C(=O)CO (stereo not given in full)
inactive: locus YAL013W, strain DEP1, stronger effect = lower value 0.992 | locus YAL021C, strain ccr4, stronger effect = lower value 1.03 | locus YAL026C, strain drs2, stronger effect = lower value 1.02 | locus YAL030W, strain snc1, stronger effect = lower value 0.997 | locus YBL061C, strain skt5, stronger effect = lower value 0.992 | locus YBR009C, strain hhf1, stronger effect = lower value 1.01 | locus YBR021W, strain FUR4, stronger effect = lower value 0.985 | locus YBR023C, strain chs3, stronger effect = lower value 1.01 | locus YBR171W, strain sec66, stronger effect = lower value 0.979 | locus YBR229C, strain ROT2, stronger effect = lower value 0.954 | locus YBR231C, strain swc5, stronger effect = lower value 1.01 | locus YBR279W, strain paf1, stronger effect = lower value 1 | locus YCL011C, strain gbp2, stronger effect = lower value 1 | locus YCL016C, strain dcc1, stronger effect = lower value 1.01 | locus YCL029C, strain bik1, stronger effect = lower value 0.978 | locus YCL061C, strain MRC1, stronger effect = lower value 1 | locus YCL069W, strain vba3, stronger effect = lower value 0.996 | locus YCR088W, strain abp1, stronger effect = lower value 0.989 | locus YDL005C, strain med2, stronger effect = lower value 0.981 | locus YDL035C, strain GPR1, stronger effect = lower value 0.981 | locus YDL040C, strain nat1, stronger effect = lower value 0.995 | locus YDL074C, strain BRE1, stronger effect = lower value 0.965 | locus YDL101C, strain DUN1, stronger effect = lower value 0.985 | locus YDL134C, strain PPH21, stronger effect = lower value 0.992 | locus YDL185W, strain tfp1, stronger effect = lower value 0.983 | locus YDL192W, strain arf1, stronger effect = lower value 0.997 | locus YDR001C, strain nth1, stronger effect = lower value 1 | locus YDR069C, strain doa4, stronger effect = lower value 0.98 | locus YDR101C, strain arx1, stronger effect = lower value 0.991 | locus YDR137W, strain rgp1, stronger effect = lower value 1.01 | locus YDR150W, strain NUM1, stronger effect = lower value 0.987 | locus YDR159W, strain sac3, stronger effect = lower value 1.01 | locus YDR162C, strain NBP2, stronger effect = lower value 0.992 | locus YDR195W, strain ref2 0.916 | locus YDR297W, strain sur2, stronger effect = lower value 0.989 | locus YDR318W, strain mcm21, stronger effect = lower value 0.996 | locus YDR334W, strain swr1, stronger effect = lower value 0.999 | locus YDR335W, strain msn5, stronger effect = lower value 0.997 | locus YDR388W, stronger effect = lower value 0.986 | locus YDR392W, strain spt3, stronger effect = lower value 1.05 | locus YDR502C, strain sam2, stronger effect = lower value 0.989 | locus YEL003W, strain gim4, stronger effect = lower value 1 | locus YEL037C, strain rad23, stronger effect = lower value 0.996 | locus YEL061C, strain CIN8 (second series), stronger effect = lower value 0.997 | locus YEL061C, strain CIN8, stronger effect = lower value 0.985 | locus YER015W, strain faa2, stronger effect = lower value 0.996 | locus YER016W, strain bim1, stronger effect = lower value 1.01 | locus YER110C, stronger effect = lower value 0.966 | locus YER111C, strain swi4, stronger effect = lower value 0.981 | locus YER155C, strain BEM2 (second series), stronger effect = lower value 0.973 | locus YER155C, strain BEM2, stronger effect = lower value 1 | locus YER167W, strain BCK2, stronger effect = lower value 0.991 | locus YFR010W, strain ubp6, stronger effect = lower value 0.984 | locus YGL078C, strain dbp3, stronger effect = lower value 0.984 | locus YGL086W, strain mad1, stronger effect = lower value 0.995 | locus YGL167C, strain pmr1, stronger effect = lower value 0.991 | locus YGL173C, strain kem1, stronger effect = lower value 0.994 | locus YGL227W, strain vid30, stronger effect = lower value 0.999 | locus YGL240W, strain doc1, stronger effect = lower value 0.978 | locus YGL248W, strain PDE1, stronger effect = lower value 0.978 | locus YGL253W, strain hxk2, stronger effect = lower value 0.992 | locus YGR078C, strain PAC10, stronger effect = lower value 0.988 | locus YGR135W, strain pre9, stronger effect = lower value 0.997 | locus YGR252W, strain gcn5, stronger effect = lower value 0.95 | locus YHR013C, strain ard1, stronger effect = lower value 0.999 | locus YHR027C, strain rpn1, stronger effect = lower value 1 | locus YHR030C, strain SLT2, stronger effect = lower value 0.997 and 1.02 | locus YHR079C, strain IRE1 (second series), stronger effect = lower value 0.998 | locus YHR079C, strain IRE1, stronger effect = lower value 1.05 | locus YHR094C, strain hxt1, stronger effect = lower value 0.988 | locus YHR129C, strain ARP1, stronger effect = lower value 0.963 | locus YHR142W, strain chs7, stronger effect = lower value 0.972 | locus YHR200W, strain rpn10, stronger effect = lower value 0.986 | locus YIL066C, strain RNR3, stronger effect = lower value 0.98 | locus YIL073C, strain SPO22, stronger effect = lower value 1.01 | locus YIL125W, strain kgd1, stronger effect = lower value 0.993 | locus YIR030C, strain dcg1, stronger effect = lower value 0.987 | locus YJL092W, strain hpr5, stronger effect = lower value 1 | locus YJL095W, strain BCK1 (second series), stronger effect = lower value 1.01 | locus YJL095W, strain BCK1, stronger effect = lower value 0.982 and 1.03 | locus YJL115W, strain asf1, stronger effect = lower value 0.988 | locus YJL129C, strain trk1, stronger effect = lower value 0.978 | locus YJL134W, strain LCB3, stronger effect = lower value 0.995 | locus YJL154C, strain vps35, stronger effect = lower value 1 | locus YJL164C, strain tpk1, stronger effect = lower value 1.02 | locus YJL166W, strain qcr8, stronger effect = lower value 0.976 | locus YJL168C, strain set2, stronger effect = lower value 0.992 | locus YJL187C, strain SWE1 (second series), stronger effect = lower value 0.984 | locus YJR043C, strain POL32, stronger effect = lower value 1 | locus YJR066W, strain TOR1, stronger effect = lower value 0.976
